The sequences below were run on FXR:RXRa (NR concentration 270 nM, RXRa partner concentration 90 nM) (assay: PBM binding z-score (relative to random genomic background probes); higher = stronger binding; sequences stand for … in GC…GCGATTGACAGCGTAGAATGAAGG).
Summary of the method: (§1)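 Antibodies against each partner of ligand-free nuclear receptor dimers (one per run) detected binding on custom Agilent 4×180K protein-binding microarrays after 1 h incubation. The double-stranded probes had 34-nt variable regions carrying direct-repeat seeds, single-nucleotide variants, half-site ablations and random human genomic background sequences. Binding z-scores, from regression-normalized fluorescence, use the random background probes as reference.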

Row | Sequence | PBM binding z-score
1 | TCTTGTAGGTCAGCAGGTTAAGAAAGCTGGCCAA | 3.31
2 | TAGCCTAGGTCATTCAGGGCCCAGTATAGAAAGC | 4.66
3 | AATATAGGGTCACTAGGCCAGAGTAGGTACGAAT | 6.26
4 | CCTCCGAGGACAACAGGAGGTCAGAGCTGCCAGA | 1.35
5 | CCTAGCTGGTCAAGGTCACACACGCTATAGGTAC | 4.92
6 | ATCGAAAGGTCGTCAGGTGAGTATACAGAAAGGC | 5.1
7 | ATCGAAAGGTCGTGAGGTGAATATACAGAAAGGC | 5.8
8 | TGAATGAGGTTATAAGAGCAGGGAACGTTGCAAA | 1.63
9 | CCTAGTTGGCCAGGAGGTCACACACCGGATATGA | 4.04
10 | AGTCAAAGTTCACTAGGTAACGTCAGATTCAGCT | 4.66
11 | AGAACGAGGGCACGCTGAGTAGATAGCAGAGTAG | 0.37
12 | TCAGACAGGTGATGGTAACTCAGGTACGCAGTCG | 0.415
13 | CCTCGGAGGACAAGAGGAGGTCAGAGCTGCCAGA | 0.831
14 | ATATGTAGGTTATCGGGTAATTCAGTTTGCGCAT | 0.917
15 | GCTATTAGTTGAAAGCGCAACCGAATGATTCTCG | -0.0843
16 | CGGCAAAGTTCAAGGTAACGTAACAGAAAGCAGC | 6.25
17 | ATACCAAGGTGATCGTGAGGTTGTTGATACTAAC | 0.619
18 | ACAGACAGGTGAGTGAAGGTACCTCAGCTGGACG | -0.587
19 | GGAACGACGGCATTCGAGTTGATAGCATGGCGAT | -0.557
20 | TCGCGTAGGTTACCAATGGGGCATTCAGCTTTCT | -0.205

Row | Sequence | PBM binding z-score
21 | TTACCAAGGTAAGCTGAGGTCGTTGATCCAACTC | 0.46
22 | CCTACTGGGCCACGAAAGGTCAGTGATTCAGTGA | 1.7
23 | GCTTCTAGATCAAGGTTAAGAAAGACTAAGCTAA | -0.054
24 | ACGATTAGTTGAGACGAGGGCAACCGATAGGTTG | 0.116
25 | ATATGTAGGTGAGCTGGGGTCATTCAGACTAGGC | 4.23
26 | CCTAGTTGGTCAGGAGGTCTCACACCGGATATGA | 0.237
27 | CTCGAAAGGTCGTGCTCAGGTGAGGATACCAAAC | 5.21
28 | CCGGCTGGGGCAAGGTTACCATAACGCACAGCCA | 0.218
29 | CCGACTGGGGCATAAGGTTACCATAAGCCAGCCC | 0.197
30 | GCGACTGGGGCACAGCAGGTTACCATAAGGTTGG | 0.178
31 | AGTCAAAGTTAAGGACGAGGTAACGTAAAGCACG | -0.0625
32 | CGTCCAAGGTCAACGTCAGTGAAAGAGACTCGAA | 7.13
33 | ACAGACAGGTGAGTGAATGTAACTCAGCTGGACG | -0.0424
34 | GCTGCTAGGTCAACTGATGGTCAGATAAAGCTCG | 4.47
35 | TGAATGAGGTTATAGGATCAGGGAACGTTGCAAA | 1.98
36 | TAGTCTAGGTCATTGGGCCAGTATAGTACGCATC | 4.44
37 | CCAACTGGGCCAAAGGTCATTGATTCCAATGCTC | 4.93
38 | AGCCAAAGTTCATCTAGGTAACGTAAGATATGCT | 6.68
39 | TCATATAGGTCATACAGGTGAAAGTCGGCATCTA | 6.18

These sequences were tested on LXRa:RXRa (NR concentration 270 nM, RXRa partner concentration 90 nM) in the same assay as above.
Summary of the method: as §1

Row | Sequence | PBM binding z-score
40 | TCTTGTAGGTCAGCAGGTTAAGAAAGCTGGCCAA | 2.55
41 | TAGCCTAGGTCATTCAGGGCCCAGTATAGAAAGC | 3.59
42 | AATATAGGGTCACTAGGCCAGAGTAGGTACGAAT | 5.13
43 | CCTCCGAGGACAACAGGAGGTCAGAGCTGCCAGA | 2.3
44 | CCTAGCTGGTCAAGGTCACACACGCTATAGGTAC | 3.91
45 | ATCGAAAGGTCGTCAGGTGAGTATACAGAAAGGC | 3.98
46 | ATCGAAAGGTCGTGAGGTGAATATACAGAAAGGC | 4.42
47 | TGAATGAGGTTATAAGAGCAGGGAACGTTGCAAA | 1.78
48 | CCTAGTTGGCCAGGAGGTCACACACCGGATATGA | 3.22
49 | AGTCAAAGTTCACTAGGTAACGTCAGATTCAGCT | 4.88
50 | AGAACGAGGGCACGCTGAGTAGATAGCAGAGTAG | 0.529
51 | TCAGACAGGTGATGGTAACTCAGGTACGCAGTCG | 0.602
52 | CCTCGGAGGACAAGAGGAGGTCAGAGCTGCCAGA | 1.16
53 | ATATGTAGGTTATCGGGTAATTCAGTTTGCGCAT | 1.31
54 | GCTATTAGTTGAAAGCGCAACCGAATGATTCTCG | -0.353
55 | CGGCAAAGTTCAAGGTAACGTAACAGAAAGCAGC | 5.26
56 | ATACCAAGGTGATCGTGAGGTTGTTGATACTAAC | 0.547
57 | ACAGACAGGTGAGTGAAGGTACCTCAGCTGGACG | -0.527
58 | GGAACGACGGCATTCGAGTTGATAGCATGGCGAT | -0.773
59 | TCGCGTAGGTTACCAATGGGGCATTCAGCTTTCT | 1.54

Row | Sequence | PBM binding z-score
60 | TTACCAAGGTAAGCTGAGGTCGTTGATCCAACTC | 2.12
61 | CCTACTGGGCCACGAAAGGTCAGTGATTCAGTGA | 3.12
62 | GCTTCTAGATCAAGGTTAAGAAAGACTAAGCTAA | 0.652
63 | ACGATTAGTTGAGACGAGGGCAACCGATAGGTTG | -0.256
64 | ATATGTAGGTGAGCTGGGGTCATTCAGACTAGGC | 3.62
65 | CCTAGTTGGTCAGGAGGTCTCACACCGGATATGA | 0.219
66 | CTCGAAAGGTCGTGCTCAGGTGAGGATACCAAAC | 3.76
67 | CCGGCTGGGGCAAGGTTACCATAACGCACAGCCA | 0.386
68 | CCGACTGGGGCATAAGGTTACCATAAGCCAGCCC | 1.68
69 | GCGACTGGGGCACAGCAGGTTACCATAAGGTTGG | 0.265
70 | AGTCAAAGTTAAGGACGAGGTAACGTAAAGCACG | -0.031
71 | CGTCCAAGGTCAACGTCAGTGAAAGAGACTCGAA | 5.39
72 | ACAGACAGGTGAGTGAATGTAACTCAGCTGGACG | -0.166
73 | GCTGCTAGGTCAACTGATGGTCAGATAAAGCTCG | 3.11
74 | TGAATGAGGTTATAGGATCAGGGAACGTTGCAAA | 1.6
75 | TAGTCTAGGTCATTGGGCCAGTATAGTACGCATC | 4.2
76 | CCAACTGGGCCAAAGGTCATTGATTCCAATGCTC | 4.78
77 | AGCCAAAGTTCATCTAGGTAACGTAAGATATGCT | 6.25
78 | TCATATAGGTCATACAGGTGAAAGTCGGCATCTA | 5.45

Reference: the supplement of paper PMC6555819
